Consider two sequences from publication PMC7862700, “An all-to-all approach to the identification of sequence-specific readers for epigenetic DNA modifications on cytosine”.

Experiment in all cases: DAPPL (digital affinity profiling via proximity ligation, sequencing); 10 mM Tris-HCl pH 7.5, 50 mM NaCl, 1 mM DTT, 4% glycerol, room temperature, 30 min; GST-TFs on glutathione beads, 16-mer random dsDNA library, 0.1% formaldehyde crosslink after washing; high values mean tight binding
What all share (details): protein: recombinant; tags: N-terminal GST; dsDNA, one strand shown

The target of assay [1] is T1, FLI1 (Homo sapiens, UniProt Q01543 1-452).
T1 sequence: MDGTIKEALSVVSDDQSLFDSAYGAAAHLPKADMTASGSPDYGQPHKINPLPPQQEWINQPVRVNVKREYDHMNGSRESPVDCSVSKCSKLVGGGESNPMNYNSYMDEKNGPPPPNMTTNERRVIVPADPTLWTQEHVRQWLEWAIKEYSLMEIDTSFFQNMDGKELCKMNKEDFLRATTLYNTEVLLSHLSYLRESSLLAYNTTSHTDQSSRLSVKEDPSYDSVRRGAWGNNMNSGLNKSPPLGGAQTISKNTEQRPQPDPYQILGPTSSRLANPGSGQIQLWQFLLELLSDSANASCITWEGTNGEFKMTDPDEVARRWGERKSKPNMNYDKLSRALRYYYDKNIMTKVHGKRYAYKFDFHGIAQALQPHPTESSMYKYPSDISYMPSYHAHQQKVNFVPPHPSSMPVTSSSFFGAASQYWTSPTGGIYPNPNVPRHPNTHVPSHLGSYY
The method in brief:
(§1)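 Sequencing on an Illumina NextSeq500 followed washing, crosslinking with 0.1% formaldehyde, proximity ligation (BsaI/T4 ligase, 1 h, 37 °C) and PCR amplification of pools that had been incubated for 30 min at room temperature with 200 nmole of a random double-stranded 16-mer DNA library in Tris/NaCl/DTT/glycerol buffer. Each pool held DNA-barcoded human transcription factors, expressed in yeast as GST fusions and captured on glutathione beads, plus a tag-only sample. Binding signal is a hexamer's read frequency for a factor divided by its frequency in the tag-only sample.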

The target of assay [2] is T2, ELK1 (Homo sapiens, UniProt P19419 1-428).
T2 sequence: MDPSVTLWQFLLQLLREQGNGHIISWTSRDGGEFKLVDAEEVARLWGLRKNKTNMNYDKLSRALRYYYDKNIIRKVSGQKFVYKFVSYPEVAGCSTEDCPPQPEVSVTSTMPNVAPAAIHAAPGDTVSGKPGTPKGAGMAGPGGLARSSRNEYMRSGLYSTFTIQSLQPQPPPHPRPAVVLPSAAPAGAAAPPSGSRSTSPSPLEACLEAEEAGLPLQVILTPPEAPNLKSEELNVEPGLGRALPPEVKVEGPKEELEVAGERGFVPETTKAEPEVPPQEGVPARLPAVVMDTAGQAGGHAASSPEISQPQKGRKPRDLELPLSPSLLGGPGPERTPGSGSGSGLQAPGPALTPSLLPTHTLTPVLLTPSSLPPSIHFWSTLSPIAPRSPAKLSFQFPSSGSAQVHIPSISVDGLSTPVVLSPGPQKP
The method in brief:
as §1

Assay [3] deals with T3, GABPA (Homo sapiens, UniProt Q06546 1-454).
T3 sequence: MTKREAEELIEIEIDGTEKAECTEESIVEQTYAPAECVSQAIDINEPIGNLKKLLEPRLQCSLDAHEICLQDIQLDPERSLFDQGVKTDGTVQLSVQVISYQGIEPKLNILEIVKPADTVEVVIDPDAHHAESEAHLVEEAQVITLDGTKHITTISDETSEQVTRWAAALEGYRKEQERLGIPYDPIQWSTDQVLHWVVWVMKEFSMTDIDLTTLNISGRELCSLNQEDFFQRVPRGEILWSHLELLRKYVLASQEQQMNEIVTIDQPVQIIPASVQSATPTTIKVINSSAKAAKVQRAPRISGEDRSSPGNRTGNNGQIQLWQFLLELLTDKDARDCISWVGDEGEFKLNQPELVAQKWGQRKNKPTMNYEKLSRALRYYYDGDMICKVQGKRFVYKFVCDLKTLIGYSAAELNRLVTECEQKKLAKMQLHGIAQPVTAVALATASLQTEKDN
The gist of the method: as §1

The target of assay [4] is T4, ERG (Homo sapiens, UniProt P11308 1-479).
T4 sequence: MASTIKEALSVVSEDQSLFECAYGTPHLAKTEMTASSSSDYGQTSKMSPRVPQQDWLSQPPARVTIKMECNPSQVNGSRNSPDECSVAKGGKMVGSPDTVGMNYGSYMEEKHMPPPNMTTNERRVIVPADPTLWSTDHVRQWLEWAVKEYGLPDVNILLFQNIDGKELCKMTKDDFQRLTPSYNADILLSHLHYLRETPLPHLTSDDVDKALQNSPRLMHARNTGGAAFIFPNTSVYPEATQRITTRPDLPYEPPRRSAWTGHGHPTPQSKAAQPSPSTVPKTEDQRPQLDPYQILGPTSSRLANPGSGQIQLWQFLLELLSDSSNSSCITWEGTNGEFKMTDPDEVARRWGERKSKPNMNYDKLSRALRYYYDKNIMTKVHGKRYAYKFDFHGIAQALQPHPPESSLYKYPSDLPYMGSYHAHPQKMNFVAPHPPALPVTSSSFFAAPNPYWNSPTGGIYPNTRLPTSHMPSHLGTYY
The gist of the method:
as §1

Assay [5] concerns the target ELF1 (Homo sapiens, UniProt P32519 1-619). The method in brief: as §1
Assay [6] deals with SPI1 (Homo sapiens, UniProt P17947 1-270). The method in brief:
as §1

The target in assay [7] is SPIB (Homo sapiens, UniProt Q01892 1-262). The gist of the method: as §1
Assay [8] concerns the target T5, ELK3 (Homo sapiens, UniProt P41970 1-407).
T5 sequence: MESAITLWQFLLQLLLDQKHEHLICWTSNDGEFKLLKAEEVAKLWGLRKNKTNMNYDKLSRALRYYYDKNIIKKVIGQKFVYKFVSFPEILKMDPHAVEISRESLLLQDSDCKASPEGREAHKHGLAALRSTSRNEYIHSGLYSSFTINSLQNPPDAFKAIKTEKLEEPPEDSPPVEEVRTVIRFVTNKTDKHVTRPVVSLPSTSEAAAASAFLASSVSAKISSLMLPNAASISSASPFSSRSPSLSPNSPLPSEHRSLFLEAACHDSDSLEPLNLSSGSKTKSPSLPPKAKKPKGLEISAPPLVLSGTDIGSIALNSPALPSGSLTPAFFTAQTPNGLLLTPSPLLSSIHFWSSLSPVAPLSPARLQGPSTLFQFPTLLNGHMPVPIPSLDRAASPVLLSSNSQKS
The gist of the method: as §1

For assay [9], the target named is T6, FEV (Homo sapiens, UniProt Q99581 1-238).
T6 sequence: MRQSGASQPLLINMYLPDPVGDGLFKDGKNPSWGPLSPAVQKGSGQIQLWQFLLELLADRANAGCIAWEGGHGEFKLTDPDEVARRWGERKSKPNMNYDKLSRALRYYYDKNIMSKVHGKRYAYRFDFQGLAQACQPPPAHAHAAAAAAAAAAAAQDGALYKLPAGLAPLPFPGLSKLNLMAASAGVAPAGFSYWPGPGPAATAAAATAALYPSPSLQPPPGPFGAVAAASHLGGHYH
The gist of the method: as §1

The target in assay [10] is ETV5 (Homo sapiens, UniProt P41161 1-510). The method in brief: as §1
Assay [11] deals with T7, SPIC (Homo sapiens, UniProt Q8N5J4 1-248).
T7 sequence: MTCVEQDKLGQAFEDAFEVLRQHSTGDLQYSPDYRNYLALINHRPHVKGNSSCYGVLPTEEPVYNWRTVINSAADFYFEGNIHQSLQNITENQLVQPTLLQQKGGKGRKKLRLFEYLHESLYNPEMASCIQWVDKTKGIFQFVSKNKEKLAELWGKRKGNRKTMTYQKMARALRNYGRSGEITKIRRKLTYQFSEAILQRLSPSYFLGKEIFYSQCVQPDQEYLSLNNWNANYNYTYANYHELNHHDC
The method in brief: as §1

In assay [12] the target is ELF4 (Homo sapiens, UniProt Q99607 1-663). The gist of the method:
as §1

Assay [13] concerns the target T8, ELK4 (Homo sapiens, UniProt P28324-2 1-405).
T8 sequence: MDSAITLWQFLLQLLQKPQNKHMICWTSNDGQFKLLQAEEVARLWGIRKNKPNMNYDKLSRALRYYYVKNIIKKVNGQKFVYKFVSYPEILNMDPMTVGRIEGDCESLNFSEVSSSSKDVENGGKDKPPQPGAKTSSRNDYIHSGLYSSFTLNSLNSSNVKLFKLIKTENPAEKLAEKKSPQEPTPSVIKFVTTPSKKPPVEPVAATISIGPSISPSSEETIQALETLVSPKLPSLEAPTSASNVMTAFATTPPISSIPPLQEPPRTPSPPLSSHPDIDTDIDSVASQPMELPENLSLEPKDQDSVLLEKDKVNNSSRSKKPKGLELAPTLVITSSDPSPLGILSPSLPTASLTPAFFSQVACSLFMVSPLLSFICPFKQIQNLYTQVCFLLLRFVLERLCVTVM
The method in brief: as §1

For assay [14], the target named is T9, ETV2 (Homo sapiens, UniProt O00321 1-342).
T9 sequence: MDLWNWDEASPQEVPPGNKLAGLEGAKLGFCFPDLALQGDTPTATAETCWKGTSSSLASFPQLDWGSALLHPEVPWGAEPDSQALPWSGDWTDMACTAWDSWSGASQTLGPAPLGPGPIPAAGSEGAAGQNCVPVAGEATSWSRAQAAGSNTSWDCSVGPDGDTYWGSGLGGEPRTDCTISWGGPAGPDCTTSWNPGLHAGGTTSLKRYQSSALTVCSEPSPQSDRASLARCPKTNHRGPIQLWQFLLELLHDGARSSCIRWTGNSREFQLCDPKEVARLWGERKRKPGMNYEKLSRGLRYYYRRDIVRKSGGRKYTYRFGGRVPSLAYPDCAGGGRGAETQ
The gist of the method:
as §1

Assay [15] addresses T10, ELF3 (Homo sapiens, UniProt P78545 1-371).
T10 sequence: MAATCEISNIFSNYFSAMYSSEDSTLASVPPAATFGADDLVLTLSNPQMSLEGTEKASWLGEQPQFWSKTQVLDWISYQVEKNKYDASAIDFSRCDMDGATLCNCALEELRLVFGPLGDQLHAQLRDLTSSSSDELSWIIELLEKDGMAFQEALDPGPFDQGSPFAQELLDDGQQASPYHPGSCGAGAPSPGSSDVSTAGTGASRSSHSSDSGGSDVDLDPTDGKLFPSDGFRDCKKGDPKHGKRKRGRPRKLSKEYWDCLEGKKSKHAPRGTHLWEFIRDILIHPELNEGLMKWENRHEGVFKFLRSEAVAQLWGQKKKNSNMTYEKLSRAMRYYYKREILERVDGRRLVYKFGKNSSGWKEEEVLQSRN
The gist of the method: as §1

Assay [16] deals with T11, EHF (Homo sapiens, UniProt Q9NZC4 1-300).
T11 sequence: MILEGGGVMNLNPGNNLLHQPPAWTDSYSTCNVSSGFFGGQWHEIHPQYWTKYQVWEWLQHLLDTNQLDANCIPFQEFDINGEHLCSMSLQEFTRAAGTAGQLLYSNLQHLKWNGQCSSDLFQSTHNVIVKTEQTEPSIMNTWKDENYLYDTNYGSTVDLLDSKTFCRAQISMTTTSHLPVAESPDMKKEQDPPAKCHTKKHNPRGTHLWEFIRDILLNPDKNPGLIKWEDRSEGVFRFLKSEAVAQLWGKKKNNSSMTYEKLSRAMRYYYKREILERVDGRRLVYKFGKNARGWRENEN
The gist of the method:
as §1

In assay [17] the target is CRX (Homo sapiens, UniProt O43186 1-299). The method in brief:
as §1

Assay [18] addresses ETV1 (Homo sapiens, UniProt P50549 1-477). The gist of the method:
as §1

Chain of SPIB (Q01892 whole entry): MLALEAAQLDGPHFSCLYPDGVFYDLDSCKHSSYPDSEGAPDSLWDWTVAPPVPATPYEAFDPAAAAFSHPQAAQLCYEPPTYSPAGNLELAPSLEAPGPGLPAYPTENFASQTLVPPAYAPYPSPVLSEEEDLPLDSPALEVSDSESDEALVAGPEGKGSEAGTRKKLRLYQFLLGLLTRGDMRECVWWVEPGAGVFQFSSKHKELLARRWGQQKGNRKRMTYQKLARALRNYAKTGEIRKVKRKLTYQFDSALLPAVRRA
Chain of ETV5 (P41161 whole entry): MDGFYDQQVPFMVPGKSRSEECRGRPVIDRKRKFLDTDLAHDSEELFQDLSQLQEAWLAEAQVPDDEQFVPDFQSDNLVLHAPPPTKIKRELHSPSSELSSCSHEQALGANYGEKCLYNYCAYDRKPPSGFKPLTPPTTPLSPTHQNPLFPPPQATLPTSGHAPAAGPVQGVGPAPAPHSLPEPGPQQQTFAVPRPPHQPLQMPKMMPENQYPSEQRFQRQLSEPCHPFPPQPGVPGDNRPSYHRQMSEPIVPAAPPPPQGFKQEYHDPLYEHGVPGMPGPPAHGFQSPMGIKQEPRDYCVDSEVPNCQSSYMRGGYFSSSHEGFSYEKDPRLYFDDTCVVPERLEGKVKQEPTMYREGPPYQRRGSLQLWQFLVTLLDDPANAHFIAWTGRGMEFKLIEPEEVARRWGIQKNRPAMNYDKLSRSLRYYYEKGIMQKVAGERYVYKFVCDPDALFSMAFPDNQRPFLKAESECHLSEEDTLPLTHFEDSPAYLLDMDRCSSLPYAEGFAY
Chain of ELF4 (Q99607 whole entry): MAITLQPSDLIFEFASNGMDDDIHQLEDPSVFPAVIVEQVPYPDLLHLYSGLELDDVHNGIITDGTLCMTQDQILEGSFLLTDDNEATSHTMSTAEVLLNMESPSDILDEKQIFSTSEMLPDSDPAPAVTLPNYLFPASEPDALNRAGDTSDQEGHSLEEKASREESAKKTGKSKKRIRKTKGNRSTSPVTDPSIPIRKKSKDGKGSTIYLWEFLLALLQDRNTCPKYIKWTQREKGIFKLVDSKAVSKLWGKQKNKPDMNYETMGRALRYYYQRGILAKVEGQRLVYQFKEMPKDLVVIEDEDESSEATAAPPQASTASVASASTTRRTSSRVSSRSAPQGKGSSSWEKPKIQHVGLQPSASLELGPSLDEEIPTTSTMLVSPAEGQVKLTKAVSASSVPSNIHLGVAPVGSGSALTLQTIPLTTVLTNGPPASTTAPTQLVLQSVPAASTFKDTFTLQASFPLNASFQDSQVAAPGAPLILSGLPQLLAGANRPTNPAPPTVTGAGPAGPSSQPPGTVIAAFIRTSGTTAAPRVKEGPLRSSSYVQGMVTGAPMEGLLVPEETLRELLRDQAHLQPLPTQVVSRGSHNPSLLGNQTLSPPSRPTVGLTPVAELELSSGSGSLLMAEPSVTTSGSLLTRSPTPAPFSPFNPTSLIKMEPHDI
Chain of ELF1 (P32519 whole entry): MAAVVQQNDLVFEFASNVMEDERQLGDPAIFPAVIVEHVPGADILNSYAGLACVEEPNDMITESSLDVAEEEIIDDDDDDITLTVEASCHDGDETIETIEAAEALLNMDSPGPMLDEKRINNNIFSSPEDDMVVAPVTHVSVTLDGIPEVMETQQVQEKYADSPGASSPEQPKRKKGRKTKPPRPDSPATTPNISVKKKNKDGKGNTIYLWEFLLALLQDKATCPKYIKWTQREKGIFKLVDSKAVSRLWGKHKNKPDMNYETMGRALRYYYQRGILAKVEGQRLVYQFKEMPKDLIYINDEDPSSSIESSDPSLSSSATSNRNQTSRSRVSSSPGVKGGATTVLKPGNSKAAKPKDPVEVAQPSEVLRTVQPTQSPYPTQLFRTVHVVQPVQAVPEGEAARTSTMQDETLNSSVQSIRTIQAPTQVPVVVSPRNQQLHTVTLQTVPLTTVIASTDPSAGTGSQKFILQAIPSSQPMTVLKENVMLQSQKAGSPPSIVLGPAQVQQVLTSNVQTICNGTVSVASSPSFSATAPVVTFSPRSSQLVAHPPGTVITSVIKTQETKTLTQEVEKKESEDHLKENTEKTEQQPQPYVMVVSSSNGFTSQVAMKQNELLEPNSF
Chain of ETV1 (P50549 whole entry): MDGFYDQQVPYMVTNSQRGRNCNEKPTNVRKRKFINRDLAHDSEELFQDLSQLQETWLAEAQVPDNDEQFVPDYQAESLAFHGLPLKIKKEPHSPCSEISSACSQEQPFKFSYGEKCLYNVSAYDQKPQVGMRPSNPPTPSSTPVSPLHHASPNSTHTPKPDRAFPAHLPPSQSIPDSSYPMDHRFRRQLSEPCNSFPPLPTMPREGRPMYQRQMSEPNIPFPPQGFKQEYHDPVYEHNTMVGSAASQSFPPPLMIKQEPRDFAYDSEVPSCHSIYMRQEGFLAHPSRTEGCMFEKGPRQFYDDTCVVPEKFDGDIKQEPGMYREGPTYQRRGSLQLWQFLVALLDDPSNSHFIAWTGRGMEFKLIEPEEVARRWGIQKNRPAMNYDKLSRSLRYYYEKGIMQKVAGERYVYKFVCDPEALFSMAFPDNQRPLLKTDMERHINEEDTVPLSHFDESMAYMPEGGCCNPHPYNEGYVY
Chain of CRX (O43186 whole entry): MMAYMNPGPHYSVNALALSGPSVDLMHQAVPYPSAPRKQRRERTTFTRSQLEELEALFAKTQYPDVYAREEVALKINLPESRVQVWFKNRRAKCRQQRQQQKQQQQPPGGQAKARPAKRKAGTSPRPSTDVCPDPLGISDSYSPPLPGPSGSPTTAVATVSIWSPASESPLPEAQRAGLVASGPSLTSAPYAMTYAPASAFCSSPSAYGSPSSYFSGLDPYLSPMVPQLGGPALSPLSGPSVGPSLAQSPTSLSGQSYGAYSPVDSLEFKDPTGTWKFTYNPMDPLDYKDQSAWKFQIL

Turning to ACCCAA, the binding signal in assay [1] is 1.12 fold enrichment (6-mer frequency, TF over GST control); in assay [2], 1.15 fold enrichment (6-mer frequency, TF over GST control); in [3], 1.18 fold enrichment (6-mer frequency, TF over GST control); in assay [4], 1.03 fold enrichment (6-mer frequency, TF over GST control); in assay [5], 1.16 fold enrichment (6-mer frequency, TF over GST control); in [6], 1.12 fold enrichment (6-mer frequency, TF over GST control). The binding signal in [7] was 1.08 fold enrichment (6-mer frequency, TF over GST control); in assay [8] it was 1.03 fold enrichment (6-mer frequency, TF over GST control); in [9], 1.05 fold enrichment (6-mer frequency, TF over GST control); in [10], 1.08 fold enrichment (6-mer frequency, TF over GST control); in assay [11] it was 1.2 fold enrichment (6-mer frequency, TF over GST control); in assay [12] it was 1.18 fold enrichment (6-mer frequency, TF over GST control). The binding signal in assay [13] was 1.08 fold enrichment (6-mer frequency, TF over GST control); in assay [14], 1.13 fold enrichment (6-mer frequency, TF over GST control); in [15], 1.26 fold enrichment (6-mer frequency, TF over GST control).

Regarding CCGTAT, the binding signal is 1.22 fold enrichment (6-mer frequency, TF over GST control) in assay [1]; 1.36 fold enrichment (6-mer frequency, TF over GST control) in assay [2]; 1.31 fold enrichment (6-mer frequency, TF over GST control) in assay [3]; 1.2 fold enrichment (6-mer frequency, TF over GST control) in assay [4]; 1.26 fold enrichment (6-mer frequency, TF over GST control) in assay [5]; 1.14 fold enrichment (6-mer frequency, TF over GST control) in [16]. Moreover, the binding signal is 1.26 fold enrichment (6-mer frequency, TF over GST control) in assay [6]; 1.31 fold enrichment (6-mer frequency, TF over GST control) in assay [7]; 1.32 fold enrichment (6-mer frequency, TF over GST control) in [8]; 1.14 fold enrichment (6-mer frequency, TF over GST control) in assay [9]; 1.23 fold enrichment (6-mer frequency, TF over GST control) in [10]; 1.29 fold enrichment (6-mer frequency, TF over GST control) in assay [11]. Further, the binding signal in [12] was 1.17 fold enrichment (6-mer frequency, TF over GST control); in assay [13] it was 1.27 fold enrichment (6-mer frequency, TF over GST control); in [14], 1.34 fold enrichment (6-mer frequency, TF over GST control); in [17] it was 1 fold enrichment (6-mer frequency, TF over GST control); in assay [18], 1.19 fold enrichment (6-mer frequency, TF over GST control).
